The campaign covered roughly 5,500 compounds. About 2,000 (36%) were called active. Not shown: some 18% with an inconclusive outcome. No stated cut-off is given here; in the data, active means normalized growth mostly below about 0.91 (no sharp cut-off); inconclusive means no clear call, values can overlap the other calls; inactive means mostly above about 0.92. Some of the results follow.
Test: chemical genetic growth profiling, strain panel (AID 1159580);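 further: tested at 20 µM; growth read once vehicle control cultures reached saturation at 30 °C; 1 = growth at the plate median or of vehicle wells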
Conditions: growth OD

Measured: normalized growth

O=C(O[C@@H]1Cc2c(O)cc(O)cc2O[C@@H]1c1ccc(O)c(O)c1)c1cc(O)c(O)c(O)c1
active: S. cerevisiae deletion strains, locus YJR043C, strain POL32, stronger effect = lower value 0.792 | S. cerevisiae deletion strains, locus YLR058C, strain SHM2, stronger effect = lower value 0.883 | S. cerevisiae deletion strains, locus YLR342W, strain FKS1 (second series), stronger effect = lower value 0.628 | S. cerevisiae deletion strains, locus YLR342W, strain FKS1, stronger effect = lower value 0.831 | S. cerevisiae deletion strains, locus YML016C, strain PPZ1, stronger effect = lower value 0.841 | S. cerevisiae deletion strains, locus YMR058W, strain fet3, stronger effect = lower value 0.564 | S. cerevisiae deletion strains, locus YMR125W, strain sto1, stronger effect = lower value 1.12 [resistant] | S. cerevisiae deletion strains, locus YNL209W, strain ssb2, stronger effect = lower value 0.597 | S. cerevisiae deletion strains, locus YOL006C, strain TOP1, stronger effect = lower value 0.507 | S. cerevisiae deletion strains, locus YOR106W, strain vam3, stronger effect = lower value 0.622 | S. cerevisiae deletion strains, locus YPL051W, strain arl3, stronger effect = lower value 0.776 | S. cerevisiae strains, strain wild type, stronger effect = lower value 0.702
inactive: S. cerevisiae deletion strains, locus YJR066W, strain TOR1, stronger effect = lower value 0.93 | S. cerevisiae deletion strains, locus YKL009W, strain mrt4, stronger effect = lower value 1.02 | S. cerevisiae deletion strains, locus YKL068W, stronger effect = lower value 1.01 | S. cerevisiae deletion strains, locus YKL085W, strain MDH1 (second series), stronger effect = lower value 0.997 | S. cerevisiae deletion strains, locus YKL085W, strain MDH1, stronger effect = lower value 0.997 | S. cerevisiae deletion strains, locus YKL160W, strain elf1, stronger effect = lower value 0.97 | S. cerevisiae deletion strains, locus YKR001C, strain vps1, stronger effect = lower value 1.04 | S. cerevisiae deletion strains, locus YKR026C, strain gcn3, stronger effect = lower value 1.03 | S. cerevisiae deletion strains, locus YKR091W, strain srl3, stronger effect = lower value 1.02 | S. cerevisiae deletion strains, locus YLL001W, strain dnm1, stronger effect = lower value 0.982 | S. cerevisiae deletion strains, locus YLL026W, stronger effect = lower value 1.03 | S. cerevisiae deletion strains, locus YLL041C, strain sdh2, stronger effect = lower value 1.02 | S. cerevisiae deletion strains, locus YLR027C, strain aat2, stronger effect = lower value 0.993 | S. cerevisiae deletion strains, locus YLR039C, strain RIC1, stronger effect = lower value 0.715 | S. cerevisiae deletion strains, locus YLR102C, strain apc9, stronger effect = lower value 1.01 | S. cerevisiae deletion strains, locus YLR113W, strain HOG1, stronger effect = lower value 1.01 | S. cerevisiae deletion strains, locus YLR221C, strain rsa3, stronger effect = lower value 1.01 | S. cerevisiae deletion strains, locus YLR258W, strain gsy2, stronger effect = lower value 0.952 | S. cerevisiae deletion strains, locus YLR262C, strain YPT6 (second series), stronger effect = lower value 0.909 | S. cerevisiae deletion strains, locus YLR268W, strain sec22, stronger effect = lower value 0.94 | S. cerevisiae deletion strains, locus YLR320W, strain mms22, stronger effect = lower value 1.02 | S. cerevisiae deletion strains, locus YLR357W, strain rsc2, stronger effect = lower value 0.865 | S. cerevisiae deletion strains, locus YLR370C, strain arc18, stronger effect = lower value 0.935 | S. cerevisiae deletion strains, locus YLR371W, strain rom2, stronger effect = lower value 0.916 | S. cerevisiae deletion strains, locus YLR384C, strain iki3, stronger effect = lower value 1.03 | S. cerevisiae deletion strains, locus YLR418C, strain cdc73, stronger effect = lower value 0.963 | S. cerevisiae deletion strains, locus YML032C, strain rad52, stronger effect = lower value 1.02 | S. cerevisiae deletion strains, locus YML120C, strain ndi1, stronger effect = lower value 1 | S. cerevisiae deletion strains, locus YML124C, strain tub3, stronger effect = lower value 1.03 | S. cerevisiae deletion strains, locus YMR078C, strain ctf18, stronger effect = lower value 1.02 | S. cerevisiae deletion strains, locus YMR129W, stronger effect = lower value 1.03 | S. cerevisiae deletion strains, locus YMR205C, strain PFK2, stronger effect = lower value 1.03 | S. cerevisiae deletion strains, locus YMR223W, strain ubp8, stronger effect = lower value 0.985 | S. cerevisiae deletion strains, locus YMR231W, strain pep5, stronger effect = lower value 0.972 | S. cerevisiae deletion strains, locus YMR263W, strain SAP30, stronger effect = lower value 0.997 | S. cerevisiae deletion strains, locus YMR307W, strain GAS1, stronger effect = lower value 0.606 | S. cerevisiae deletion strains, locus YNL067W, strain RPL9B, stronger effect = lower value 0.961 | S. cerevisiae deletion strains, locus YNL071W, strain lat1, stronger effect = lower value 1.02 | S. cerevisiae deletion strains, locus YNL183C, strain NPR1, stronger effect = lower value 0.938 | S. cerevisiae deletion strains, locus YNL233W, strain BNI4, stronger effect = lower value 0.932 | S. cerevisiae deletion strains, locus YNL248C, strain rpa49, stronger effect = lower value 0.973 | S. cerevisiae deletion strains, locus YNL250W, strain rad50, stronger effect = lower value 1.04 | S. cerevisiae deletion strains, locus YNL271C, strain bni1, stronger effect = lower value 1.02 | S. cerevisiae deletion strains, locus YNL298W, strain CLA4, stronger effect = lower value 1.01 | S. cerevisiae deletion strains, locus YNL307C, strain MCK1, stronger effect = lower value 1.01 | S. cerevisiae deletion strains, locus YNL322C, strain KRE1 (second series), stronger effect = lower value 1.06 | S. cerevisiae deletion strains, locus YNR049C, strain mso1, stronger effect = lower value 1.04 | S. cerevisiae deletion strains, locus YNR052C, strain pop2, stronger effect = lower value 0.989 | S. cerevisiae deletion strains, locus YOL012C, strain htz1 0.447 | S. cerevisiae deletion strains, locus YOL147C, strain pex11, stronger effect = lower value 1.02 | S. cerevisiae deletion strains, locus YOR001W, strain rrp6, stronger effect = lower value 1.01 | S. cerevisiae deletion strains, locus YOR061W, strain CKA2, stronger effect = lower value 0.925 | S. cerevisiae deletion strains, locus YOR069W, strain VPS5, stronger effect = lower value 0.97 | S. cerevisiae deletion strains, locus YOR070C, strain gyp1, stronger effect = lower value 0.97 | S. cerevisiae deletion strains, locus YOR080W, strain dia2, stronger effect = lower value 0.983 | S. cerevisiae deletion strains, locus YOR083W, strain WHI5, stronger effect = lower value 0.961 | S. cerevisiae deletion strains, locus YOR136W, strain idh2, stronger effect = lower value 1.01 | S. cerevisiae deletion strains, locus YOR144C, strain elg1, stronger effect = lower value 1.02 | S. cerevisiae deletion strains, locus YOR184W, strain ser1, stronger effect = lower value 0.969 | S. cerevisiae deletion strains, locus YOR231W, strain MKK1, stronger effect = lower value 0.992 | S. cerevisiae deletion strains, locus YOR265W, strain rbl2, stronger effect = lower value 0.988 | S. cerevisiae deletion strains, locus YOR270C, strain vph1, stronger effect = lower value 0.923 | S. cerevisiae deletion strains, locus YOR290C, strain snf2, stronger effect = lower value 0.97 | S. cerevisiae deletion strains, locus YOR316C, strain cot1, stronger effect = lower value 1.03 | S. cerevisiae deletion strains, locus YPL055C, strain LGE1, stronger effect = lower value 0.761 | S. cerevisiae deletion strains, locus YPL078C, strain atp4, stronger effect = lower value 0.986 | S. cerevisiae deletion strains, locus YPL106C, strain sse1, stronger effect = lower value 0.896 | S. cerevisiae deletion strains, locus YPL240C, strain hsp82, stronger effect = lower value 1.01 | S. cerevisiae deletion strains, locus YPL241C, strain CIN2, stronger effect = lower value 0.973 | S. cerevisiae deletion strains, locus YPL256C, strain CLN2, stronger effect = lower value 1.01 | S. cerevisiae deletion strains, locus YPR119W, strain clb2, stronger effect = lower value 1.04 | S. cerevisiae deletion strains, locus YPR141C, strain kar3, stronger effect = lower value 1 | S. cerevisiae deletion strains, locus YPR163C, strain tif3, stronger effect = lower value 1.03 | S. cerevisiae deletion strains, locus YPR167C, strain met16, stronger effect = lower value 1.03 | S. cerevisiae deletion strains, strain wtn01, stronger effect = lower value 0.963
